Test systems include CSF1R; CSK; CSNK1A1L; CSNK1A1; CSNK1D; CSNK1E; CSNK1G1; CSNK1G2; CSNK1G3; CSNK2A1; CSNK2A2; DAPK1; DAPK2; DAPK3; DDR1; DDR2.
Common to all, as to conditions: concentration: 1 μM, replicates: in singlicate; n = 1
The subject of a further test is T1, CTK.
T1 construct: gene MATK

The test system of a further test is T2, DCAMKL1.
T2 construct: gene DCLK1

Another test deals with T3, DCAMKL2.
T3 construct: gene DCLK2

In the next test the test system is T4, DCAMKL3.
T4 construct: gene DCLK3
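Note: KINOMEscan kinase panel screen.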

With `COC(=O)c1c(-c2ccccc2)c2cc(Br)ccc2c(=O)n1Cc1ccc(NC(=O)CCC(=O)O)cc1`, the “%Inh” value in the test on CSF1R is listed as 9%; with CSK it was 0%; with CSNK1A1L it was 18%; in the test on CSNK1A1, 16%; with CSNK1D, 0%; in the test on CSNK1E it was 0%. In addition, the “%Inh” value with CSNK1G1 turned out to be 0%; with CSNK1G2, 11%; with CSNK1G3, 0%; with CSNK2A1 it was 11%; with CSNK2A2, 19%; in the test with CTK it was 6%. Besides, the “%Inh” value with DAPK1 amounted to 0%; in the test on DAPK2 it was 0%; in the test with DAPK3, 0%; with DCAMKL1, 16%; with DCAMKL2 it was 0%; with DCAMKL3, 0%. For the same compound, the “%Inh” value is recorded as 2% with DDR1 and 22% in the test with DDR2.
Consider `COc1cc(Nc2nccc(N3CCC(NC(=O)C(C)c4ccc(Cl)cc4)C3)n2)cc(OC)c1OC` (centres unmarked) [GSK1379757], for which the “%Inh” value with CSF1R is 4%; in the test on CSK, 0%; in the test on CSNK1A1L it was 0%; in the test with CSNK1A1 it was 0%; with CSNK1D, 0%; in the test on CSNK1E it was 18%. Moreover, the “%Inh” value in the test with CSNK1G1 is on record as 0%; in the test with CSNK1G2, 0%; with CSNK1G3, 25%; in the test with CSNK2A1 it was 1%; in the test with CSNK2A2 it was 0%; in the test with CTK it was 0%. For the same compound, the “%Inh” value was 0% in the test on DAPK1; 0% in the test with DAPK2; 0% with DAPK3; 11% with DCAMKL1; 0% in the test on DCAMKL2; 0% with DCAMKL3. Besides, the “%Inh” value was 0% in the test with DDR1 and 6% with DDR2.
As for `Nc1ncnc2c1ncn2-c1cccc2ccccc12` [SKF-97184], the “%Inh” value in the test on CSF1R was determined as 3%; with CSK it was 0%; with CSNK1A1L, 0%; in the test on CSNK1A1, 0%; in the test on CSNK1D, 0%; in the test on CSNK1E, 11%. The “%Inh” value with CSNK1G1, with CSNK1G2, with CSNK1G3, with CSNK2A1, with CSNK2A2 and with CTK was 0% each time. Moreover, the “%Inh” value in the test on DAPK1 was 0%; in the test on DAPK2, 0%; in the test on DAPK3, 0%; with DCAMKL1, 0%; in the test on DCAMKL2, 13%; with DCAMKL3, 15%. Besides, the figures for the “%Inh” value with DDR1 and in the test on DDR2 were 0% and 59%, respectively.
In the case of `COc1cc2ncn(-c3cc(OCc4ccncc4)c(C(N)=O)s3)c2cc1OC` [GSK336313], the “%Inh” value in the test on CSF1R is 15%; in the test with CSK, 0%; with CSNK1A1L it was 2%; in the test on CSNK1A1, 0%; with CSNK1D, 8%; with CSNK1E, 29%. Besides, the “%Inh” value with CSNK1G1 is listed as 0%; in the test on CSNK1G2 it was 0%; in the test on CSNK1G3, 30%; in the test on CSNK2A1, 2%; in the test on CSNK2A2, 29%; with CTK it was 0%. The “%Inh” value with DAPK1 amounted to 8%; with DAPK2 it was 0%; in the test with DAPK3, 10%; with DCAMKL1 it was 4%; with DCAMKL2 it was 0%; in the test with DCAMKL3, 55%. The “%Inh” value in the test on DDR1 and in the test on DDR2 was 0% each time.
`COc1ccc(-c2coc3ccc(-c4nnc(SCc5cccc(C#N)c5)o4)cc23)cc1`: the “%Inh” value was found to be 2% with CSF1R; 20% with CSK; 7% in the test with CSNK1A1L; 10% with CSNK1A1; 0% with CSNK1D; 5% in the test on CSNK1E. The “%Inh” value with CSNK1G1 is on record as 11%; with CSNK1G2, 0%; with CSNK1G3, 8%; with CSNK2A1 it was 3%; in the test on CSNK2A2, 28%; with CTK it was 0%. For the same compound, the “%Inh” value in the test on DAPK1 was determined as 29%; in the test with DAPK2, 0%; in the test with DAPK3 it was 0%; in the test on DCAMKL1, 35%; in the test with DCAMKL2 it was 0%; with DCAMKL3, 0%. The “%Inh” value was 0% with DDR1 and 3% in the test with DDR2.
With `COC(=O)c1c(-c2ccccc2)c2cc(C)ccc2c(=O)n1Cc1ccccc1`, the “%Inh” value with CSF1R came to 17%; with CSK, 0%; in the test on CSNK1A1L it was 0%; in the test on CSNK1A1, 0%; in the test on CSNK1D, 0%; in the test with CSNK1E, 0%. The “%Inh” value is 0% in the test on CSNK1G1; 5% with CSNK1G2; 0% with CSNK1G3; 0% in the test with CSNK2A1; 0% in the test with CSNK2A2; 0% in the test with CTK. Moreover, the “%Inh” value with DAPK1 is listed as 1%; with DAPK2 it was 0%; in the test with DAPK3 it was 0%; with DCAMKL1 it was 0%; with DCAMKL2, 6%; with DCAMKL3, 0%. Also, the “%Inh” value in the test with DDR1 was 60%; in the test on DDR2, 33%.
As to `CCCNC(=O)Nc1ccc(Oc2ncnc3ccn(C)c23)cc1`, the “%Inh” value with CSF1R is 29%; with CSK it was 0%; with CSNK1A1L it was 7%; in the test with CSNK1A1, 10%; in the test with CSNK1D it was 9%; in the test with CSNK1E, 0%. Moreover, the “%Inh” value with CSNK1G1 is 2%; in the test on CSNK1G2, 11%; in the test with CSNK1G3, 0%; with CSNK2A1, 0%; in the test on CSNK2A2, 33%; with CTK, 35%. Further, the “%Inh” value in the test on DAPK1 was determined as 10%; in the test with DAPK2, 0%; in the test with DAPK3, 0%; in the test on DCAMKL1 it was 35%; with DCAMKL2 it was 0%; in the test on DCAMKL3, 0%. Also, the figures for the “%Inh” value in the test on DDR1 and in the test on DDR2 were 0% and 8%, respectively.
Turning to `O=C(NCc1cccs1)c1cc(C(=O)c2c(Cl)cccc2Cl)c[nH]1` [GW823670], the “%Inh” value was found to be 13% with CSF1R; 0% in the test on CSK; 0% in the test with CSNK1A1L; 0% in the test on CSNK1A1; 0% in the test with CSNK1D; 0% with CSNK1E. The “%Inh” value with CSNK1G1, in the test on CSNK1G2, in the test with CSNK1G3, in the test on CSNK2A1, with CSNK2A2 and in the test on CTK was 0% each time. For the same compound, the “%Inh” value came to 0% with DAPK1; 8% in the test with DAPK2; 22% in the test on DAPK3; 14% with DCAMKL1; 18% in the test with DCAMKL2; 2% in the test on DCAMKL3. Moreover, the “%Inh” value with DDR1 stood at 26%; in the test on DDR2 it was 0%.
`Nc1nccc2scc(-c3ccc4c(c3)CCN4C(=O)Cc3ccccc3)c12` [GSK2576924]: the “%Inh” value in the test on CSF1R was 78%; with CSK, 0%; in the test on CSNK1A1L it was 0%; in the test with CSNK1A1 it was 0%; in the test with CSNK1D it was 13%; in the test on CSNK1E, 6%. For the same compound, the “%Inh” value is listed as 7% in the test with CSNK1G1; 0% with CSNK1G2; 26% in the test on CSNK1G3; 5% with CSNK2A1; 13% with CSNK2A2; 0% with CTK. For the same compound, the “%Inh” value came out at 12% in the test with DAPK1; 3% in the test with DAPK2; 21% in the test on DAPK3; 16% in the test on DCAMKL1; 0% in the test on DCAMKL2; 27% with DCAMKL3. The “%Inh” value was 43% in the test on DDR1 and 3% with DDR2.
For `Cc1nnc(-c2ccc(C)c(-c3ccc(C(=O)O)cc3)c2)o1` [GW608005], the “%Inh” value with CSF1R is 0%; in the test on CSK, 0%; with CSNK1A1L, 0%; in the test on CSNK1A1, 0%; in the test with CSNK1D it was 0%; in the test on CSNK1E, 8%. Also, the “%Inh” value came out at 7% in the test on CSNK1G1; 0% in the test with CSNK1G2; 9% with CSNK1G3; 21% in the test with CSNK2A1; 8% in the test with CSNK2A2; 0% in the test with CTK. Further, the “%Inh” value with DAPK1, in the test on DAPK2, in the test with DAPK3, with DCAMKL1, in the test on DCAMKL2 and in the test with DCAMKL3 was 0% throughout. The entries for the “%Inh” value in the test on DDR1 and in the test on DDR2 were 7% and 1%, respectively.
